Among all 290,000 compounds or so, about 3,000 (1%) were called active. How the calls were made is not given here. The entries come from a sample that favours actives as a whole.
Target: Polyadenylate-binding protein 1 (Homo sapiens) (UniProt P11940)
Assay: blockers of PABP interaction with poly(A) – biochemical, fluorescence polarization, uHTS, primary screen (AID 2014);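 further: calls also rest on retests at 20 µM and on dose response follow-up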
Conditions: PABP-poly(A) RNA binding, stronger effect = higher value

Polyadenylate-binding protein 1 (Homo sapiens), sequence (P11940 whole entry, looked up): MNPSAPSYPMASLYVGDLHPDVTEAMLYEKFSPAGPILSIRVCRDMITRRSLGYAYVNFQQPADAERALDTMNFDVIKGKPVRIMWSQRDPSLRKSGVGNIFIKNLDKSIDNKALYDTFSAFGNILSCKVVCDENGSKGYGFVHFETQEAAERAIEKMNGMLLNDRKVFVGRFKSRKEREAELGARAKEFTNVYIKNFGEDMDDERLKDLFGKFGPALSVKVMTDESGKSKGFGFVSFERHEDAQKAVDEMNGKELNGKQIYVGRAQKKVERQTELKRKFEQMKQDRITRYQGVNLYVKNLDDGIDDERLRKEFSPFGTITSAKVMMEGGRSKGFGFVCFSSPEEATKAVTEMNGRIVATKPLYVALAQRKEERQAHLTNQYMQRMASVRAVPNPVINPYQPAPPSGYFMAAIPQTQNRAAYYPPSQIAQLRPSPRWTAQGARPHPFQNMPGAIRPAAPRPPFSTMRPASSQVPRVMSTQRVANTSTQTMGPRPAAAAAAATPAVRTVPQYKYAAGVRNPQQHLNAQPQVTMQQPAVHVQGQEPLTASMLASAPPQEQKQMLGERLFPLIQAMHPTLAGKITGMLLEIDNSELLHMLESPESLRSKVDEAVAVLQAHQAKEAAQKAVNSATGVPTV

| Structure (SMILES) | inhibition (at 35 µM) | inhibition (confirmation repeats, at 20 µM) [%] |
| --- | --- | --- |
| COc1ccc(N2C(=O)C3CCCN3C2c2cccc(OC)c2)cc1 (stereo not drawn) | -1.1% (inactive) |  |
| O=C(CCCN1C(=O)/C(=C/c2ccco2)SC1=S)Nc1ccccc1 | 17.5% (active) | 52.5 |
| COc1ccc(CNC(=O)C(Cc2ccccc2)n2cccc2)cc1 (stereo not drawn) | 9.5% (inactive) |  |
| Cc1ccc(C(C[N+](=O)[O-])c2c(C)cc3ccccn23)cc1 (stereo not drawn) | -2.2% (active) | 72.2 |
| COc1ccccc1CN1CC(C(=O)NCCc2cn[nH]c2)CCC1=O (stereo not drawn) | 27% (inactive) |  |
| C=CCn1c(=O)c(C(=O)NCc2ccc3c(c2)OCO3)c(O)c2ccccc21 | -7.7% (inactive) |  |
| O=C(NCCCn1ccnc1)C(=O)NCC1OCCN1S(=O)(=O)c1cc(F)ccc1F (stereo not drawn) | 58.4% (active) |  |
| CCCCC1=CC2=CC(=O)C(C)(OC(=O)CC)C(=O)C2=CN1CCCOC(C)C (stereo not drawn) | 34.8% (active) | 51.1 |
| COc1ccc(C(=O)N(C)CC(O)c2ccccc2)cc1OC1CCN(C(C)=O)CC1 (stereo not drawn) | -3.1% (inactive) |  |
| COc1ccc(N=C(C)c2sc3ccccc3c2O)cc1 | -3.8% (inactive) |  |
| CNS(=O)(=O)c1cccc(C(=O)NCC2CCCCC2)c1 | 1% (inactive) |  |
| Cc1nn(Cc2ccccc2)c2c1C(c1ccccc1)C(C#N)=C(N)O2 (stereo not drawn) | 5.6% (inactive) |  |
| Cc1ccc(OCC(=O)NC(C)c2ccccc2)c([N+](=O)[O-])n1 (stereo not drawn) | 51.1% (inactive) | -6.6 |
| CC1CCCN(S(=O)(=O)c2ccc(-c3ccc(=O)[nH]n3)o2)C1 (stereo not drawn) | 3.3% (inactive) |  |
| COc1ccc(Cl)cc1NC(=O)CCS(=O)(=O)c1cc2c(cc1C)NC(=O)CO2 | -1.1% (inactive) |  |
| COC(=O)[C@H](Cc1ccccc1)NC(=O)Nc1ccc(OC)cc1 | -6.6% (inactive) |  |
| COc1ccc(N2CCN(C(=O)Cn3cnc4sc(C)c(S(=O)(=O)N5CCOCC5)c4c3=O)CC2)cc1 | -2.8% (inactive) |  |
| O=c1ccn(Cc2ccccc2Cl)cc1 | 7.8% (inactive) |  |
| Cc1ccccc1-n1cc(CNC(=O)C2CCC(=O)N(C3CC3)C2)cn1 (stereo not drawn) | -10.9% (inactive) |  |
| CCC(=O)Nc1ccc(S(=O)(=O)Nc2c(NC)c3ccccc3oc2=O)cc1 | 0.6% (inactive) |  |
| O=C1NN(c2ccccc2)C(=O)/C1=C/c1ccc(-c2cccc(C(=O)O)c2)o1 | 36.5% (inactive) |  |
| Cc1ccnc2nc(C(=O)Nc3nnc(-c4ccccc4)o3)nn12 | -1.8% (active) | 82.4 |
| O=C1CC(N2CCN(c3ccc(F)cc3)CC2)C(=O)N1c1ccccc1 (stereo not drawn) | 48.8% (inactive) |  |

| Structure (SMILES) | inhibition (at 35 µM) | inhibition (confirmation repeats, at 20 µM) [%] |
| --- | --- | --- |
| COc1ccc(OC)c(-n2nnnc2SCC(=O)Nc2cc(C)ccc2OC)c1 | 2.6% (inactive) |  |
| COc1ccccc1N(CC(=O)Nc1ccccc1C(=O)N1CCCC1)S(C)(=O)=O | 0.7% (inactive) |  |
| CCc1c(-c2ccccc2)nc(N)c(C#N)c1-c1cccs1 | -4.1% (inactive) |  |
| COc1cc(NC(=O)CSc2ccc(-c3cccnc3)nn2)cc(OC)c1 | 15.1% (inactive) |  |
| C=CCNC(=O)CSc1nc2scc(-c3ccco3)c2c(=O)n1CC=C | 15.2% (inactive) |  |
| COc1ccc(NC(=O)NN2CCN(C)CC2)c(OC)c1 | -2.5% (inactive) |  |
| Cc1cccc(NC(=O)CCn2c(=O)oc3ccccc32)c1 | 1% (inactive) |  |
| O=C1CCCC(O)=C1N=Nc1ccc2ncsc2c1 | -16.7% (active) | 53.4 |
| COc1ccc(C)cc1-n1nnnc1SCC(=O)c1cc(C)n(Cc2ccco2)c1C | 51.1% (active) |  |
| CCc1nnc(NC(=O)CCC(=O)N2CCN(c3cc(C)ccc3C)CC2)s1 | 11.5% (inactive) |  |
| COc1ccc(Nc2ccc([N+](=O)[O-])cn2)cn1 | 39.7% (active) | 54 |
| CNC(=S)N1CCC(NC(=O)C(Cc2ccc(F)cc2)NC(C)=O)CC1 (stereo not drawn) | 63.2% (active) |  |
| O=C(Cc1cccs1)Nc1ccc([N+](=O)[O-])cc1 | 2.1% (inactive) |  |
| C[C@@H](NC(=O)[C@@H]1Cc2ccccc2CN1)C(=O)NC1CCCC1 | 21% (inactive) |  |
| COc1cc(NC(=O)C2=C(C)OCCS2)c(Cl)cc1C(=O)NCCN1CCN(C)CC1 | -8% (inactive) |  |
| COc1cccc(NC(=S)NCc2ccco2)c1 | 3.2% (inactive) |  |
| CCOc1ccccc1/C=c1\sc2nc(-c3ccco3)nn2c1=O | 53% (active) |  |
| CCN(c1ccccc1)S(=O)(=O)c1cc2c(cc1C)n(C)c(=O)c(=O)n2C | -2% (inactive) |  |
| CC(=O)Cn1cnc2c(cnn2-c2ccccc2)c1=O | -4.8% (inactive) |  |
| Cc1cccc(-c2c(NC(=O)c3ccco3)oc3ccc(Cl)cc3c2=O)c1 | -6.1% (inactive) |  |
| Cc1cccc(OCC(O)Cn2c(N3CCCCC3)nc3c2c(=O)[nH]c(=O)n3C)c1 (stereo not drawn) | -7.3% (inactive) |  |
| Cc1ccc(C(=O)OC2CCCN(C)C2)cc1 (stereo not drawn) | -1.5% (inactive) |  |
| Cc1nc2nc(SCC(=O)NCc3ccco3)nn2c(C)c1Cc1ccccc1 | 10.6% (inactive) |  |

| Structure (SMILES) | inhibition (at 35 µM) | inhibition (confirmation repeats, at 20 µM) [%] |
| --- | --- | --- |
| CCOc1ccc(N=Cc2c(O)n(-c3cccc(C)n3)c(=O)c3ccccc23)cc1 | -1.3% (inactive) |  |
| COc1ccc(NS(=O)(=O)c2cc(NC(=O)/C=C/c3cc(OC)c(OC)c(OC)c3)ccc2N2CCCCC2)cc1 | -9.8% (inactive) |  |
| COc1ccc(NS(=O)(=O)c2ccc(N3CCOCC3)c(NC(=O)c3ccccc3Br)c2)cc1 | 3.8% (inactive) |  |
| Cc1ccc(S(=O)(=O)NC(=O)c2cccc(C)c2)cc1 | 4.3% (inactive) |  |
| O=C(NCCCc1ccccc1)C1CCC(=O)N(CCc2ccc(Cl)cc2)C1 (stereo not drawn) | 2.3% (inactive) |  |
| COc1cccc(C(=O)N/N=C(\C)c2cccc(NC(=O)c3ccc(F)cc3)c2)c1OC | -0.8% (inactive) |  |
| COc1ccc(CNC(=O)c2cc3c(=O)n4ccccc4nc3n(CC3CCCO3)c2=N)cc1 (stereo not drawn) | -5.2% (inactive) |  |
| O=C(Nc1ncc2c(n1)-c1ccccc1OC2)c1ccc(Cl)cc1 | 4.5% (inactive) |  |
| COc1ccc(CN2CCCC(CNC(=O)c3ccc(F)cc3)C2)cc1OC (stereo not drawn) | 79.6% (active) | 74.7 |
| CC(C)c1ccc(C(=O)NCCCc2ccccc2)cc1 | -0.9% (inactive) |  |
| O=C(NCCCc1ccccc1)c1cc(COc2c(F)cccc2F)on1 | -3.7% (inactive) |  |
| O=c1nc2s/c(=C\c3ccco3)c(=O)n2nc1Cc1ccccc1 | 75.7% (active) |  |
| CC(=O)c1ccc(S(=O)(=O)Nc2ccc(C(=O)NCC(c3ccccc3)N(C)C)cc2)cc1 (stereo not drawn) | 12.7% (inactive) |  |
| Cc1cc2c(cc1C)[n+](C)cn2CC(O)COCC1CC=CCC1 (stereo not drawn) | 77.8% (active) |  |
| Cc1ccc(C)n1C(Cc1ccccc1)C(=O)O (stereo not drawn) | 69.6% (active) |  |
| N/C(=N\OS(=O)(=O)c1cccc([N+](=O)[O-])c1)c1ccncc1 | -9.3% (active) | 74.6 |
| COc1cccc(/C=C2\Sc3ccc(C(=O)NCC4CCCO4)cc3N(C)C2=O)c1 (stereo not drawn) | 8.6% (inactive) |  |
| COc1cccc(CC(=O)Nc2nc(-c3ccc(OC)c(OC)c3)cs2)c1 | 3.9% (inactive) |  |
| NC(=O)c1c(NC(=O)CSc2nnc(-c3ccco3)n2N)sc2c1CCCC2 | 43.3% (active) | 90.6 |
| COc1ccc(-c2ocnc2C(=O)Nc2ccc3c(c2)CCC3)cc1 | 5.3% (inactive) |  |
| Cc1ccc(Nc2nc(C)cc(C)c2C(N)=O)cc1 | 3.4% (inactive) |  |
| COc1cccc(S(=O)(=O)NCc2ccc(C(=O)NCc3ccccn3)cc2)c1 | 1.8% (inactive) |  |
| CC1(C)Oc2ccc3ccc(=O)oc3c2/C(=N/O)C1=O | -7% (inactive) |  |

| Structure (SMILES) | inhibition (at 35 µM) | inhibition (confirmation repeats, at 20 µM) [%] |
| --- | --- | --- |
| COc1ccc(C(CNCC(=O)Nc2ccccc2F)N(C)C)cc1 (stereo not drawn) | -7.5% (inactive) |  |
| CC(C)Nc1ccc(-n2nc3ccccc3[n+]2[O-])cc1 | 1% (inactive) |  |
| CC(C)=CCN1CCN(CCCc2ccccc2)CC1CCO (stereo not drawn) | -4.3% (inactive) |  |
| Cc1cc(/C=C2\SC(=Nc3ccc(N4CCOCC4)cc3)N(C)C2=O)c(C)n1-c1cccnc1 | 0.7% (inactive) |  |
| CCOC(=O)c1c(C)[nH]c2c1-c1ccccc1C(=O)C2=O | -3.9% (inactive) |  |
| CCc1ccccc1NC(=O)c1cc(-c2ccc3c(c2)OCO3)on1 | 3.5% (inactive) |  |
| C/C(=C\c1ccco1)C1Nc2cccc3cccc(c23)N1 | 116% (active) |  |
| C=CCNc1nnc(C)c2ccccc12 | -0.7% (inactive) |  |
| O=C(NCCc1ccc(Cl)cc1)C1CCCN1C(=O)NCc1ccccc1 (stereo not drawn) | -1.3% (inactive) |  |
| Brc1ccccc1CN1CCC(Cc2ccccc2)CC1 | 0.9% (inactive) |  |
| CCN(CC)c1ccc2cc(C(N)=O)/c(=N\NC(=O)c3ccncc3)oc2c1 | 1.8% (inactive) |  |
| CN(C)CCCn1c(=O)n(Cc2ccccc2)c(=O)c2c3c(sc21)CCCCC3 | -5.5% (inactive) |  |
| O=C(OCc1ccc(-c2ccccc2)cc1)c1cccc(O)c1 | 10.5% (inactive) |  |
| O=C1CCN(CCc2ccccc2)CCN1CCOc1ccccc1 | 7.2% (inactive) |  |
| Cc1ccc(C)c(C(C)NC(=O)C2CCCO2)c1 (stereo not drawn) | 102% (active) |  |
| O=C(/C=C/c1ccco1)NC(=S)N1CCCCC1 | 1.1% (inactive) |  |
| CCOc1ccc(Br)cc1S(=O)(=O)N1CCC(C(=O)O)CC1 | -2.2% (inactive) |  |
| O=C(NCC(=O)N1CCN(c2ccccc2F)CC1)c1cccs1 | 7.4% (inactive) |  |
| CCOc1cc(CN2CCCC(CO)(Cc3ccc(F)cc3F)C2)ccc1OC (stereo not drawn) | 4.9% (inactive) |  |
| N#CC1=C(N)Oc2c(ccc3cccnc23)C1c1ccncc1 (stereo not drawn) | 10.6% (inactive) |  |
| Cc1ccc2sc(N(CCN(C)C)C(=O)/C=C/c3cccs3)nc2c1C | -1.9% (inactive) |  |
| Cc1cccc(NC(=O)Cc2ccc(Br)cc2)n1 | -9.8% (inactive) |  |
| Brc1ccc(CSc2ccc(-c3ccco3)nn2)cc1 | -6.1% (inactive) | 5.9 |

From PubChem BioAssay AID2014 (Sanford-Burnham Center for Chemical Genomics, 2009)
